Data reported in PubChem BioAssay (EPA / NIEHS).
“And” between values parts separate entries of the source, which are not always exact repeats. Equal entries are not always repeated. The source made the active and inactive calls. Rule for the calls: active = hit-call score of the fitted dose curve at least 0.9, where 1 is the maximum; inactive = score below 0.9.

test: BSK_MyoF_SRB: Viability Assessment in the BioMAP Diversity Plus: MyoF Assay (AID 2284267); conditions: primary human lung fibroblasts;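 note: total protein by SRB absorbance in parallel cultures as cytotoxicity measure; cells assessed 24 h after compound addition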
Procedure, shortened: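 In this viability endpoint, fibroblasts from human lung are treated for 24 h, TCA-fixed, SRB-stained (0.1%) and read at 560 nm. Gain of signal relative to DMSO defines activity.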

Structure (SMILES)	outcome	AC50
O=S(=O)(c1ccc(Cl)cc1)c1ccc(Cl)cc1	inactive	–
COC(=O)c1sccc1S(=O)(=O)NC(=O)Nc1nc(C)nc(OC)n1	inactive	–
O=Cc1cccc(Oc2ccccc2)c1	inactive	–
COP(=S)(OC)Oc1ccc(S(=O)(=O)N(C)C)cc1	inactive	–
CC1(C)Cc2cccc(O)c2O1	inactive	–
O=C(O)C(F)(F)C(F)(F)C(F)(F)C(F)(F)C(F)(F)C(F)(F)C(F)(F)C(F)(F)C(F)(F)C(F)(F)F	–	5.01 µM (active) and 5.05 µM (active)
ClC(Cl)=C(Cl)C(Cl)=C(Cl)Cl	inactive	–
CCCCCCCCC(=O)NCc1ccc(O)c(OC)c1	inactive	–
CCSC(C)CC1CC(=O)C(C(CC)=NOC/C=C/Cl)=C(O)C1 (configuration not stated)	inactive	–
CCCCC(CC)CO[N+](=O)[O-] (configuration not stated)	inactive	–
CCNc1nc(NC(C)(C)C)nc(SC)n1	inactive	–
Nc1ncc([N+](=O)[O-])s1	inactive	–
O=[N+]([O-])c1ccc2c3c(cccc13)CC2	inactive	–
O=C(OC1CCCCC1)c1ccccc1C(=O)OC1CCCCC1	–	13.3 µM (active)
CCOP(=S)(OCC)Oc1ccc(S(C)=O)cc1 (configuration not stated)	inactive	–
CC(C)c1ccc(CO)cc1	inactive	–
COP(=S)(OC)Oc1c(Cl)cc(C)cc1Cl	inactive	–
ClC1=C(Cl)[C@]2(Cl)[C@H]3[C@H]([C@H]4C=C[C@H]3C4)[C@@]1(Cl)C2(Cl)Cl	inactive	–
C(=NC1CCCCC1)=NC1CCCCC1	–	7.2 µM (active)
Oc1c(I)cc(I)cc1I	–	18.2 µM (active)
BrCCBr	inactive	–
COP(=S)(OC)Oc1cc(Cl)c(Cl)cc1Cl	inactive	–
